PubChem BioAssay AID1159580 (chemical genetic matrix, 2015)
Hit rate of the full screen: of about 5,500 compounds, about 2,000 (36%) were called active. Roughly 18% stayed inconclusive and do not appear here. Cut-off read from the data, not from the text of the source: active = normalized growth mostly below about 0.91 (no sharp cut-off); inconclusive = no clear call, values can overlap the other calls; inactive = mostly above about 0.92. This is one part of the list.

Experiment: chemical genetic growth profiling, strain panel (AID 1159580);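 note: tested at 20 µM; growth read once vehicle control cultures reached saturation at 30 °C; 1 = growth at the plate median or of vehicle wells; lower values mean less growth of the strain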
Details: S. cerevisiae deletion strains, growth OD

Measured: normalized growth

CC(=O)c1ccc2c(c1)N(CCCN(C)C)c1ccccc1S2
inactive: locus YAL021C, strain ccr4, hits give low values 0.962 | locus YAL026C, strain drs2, hits give low values 0.981 | locus YAL030W, strain snc1, hits give low values 1 | locus YBL061C, strain skt5, hits give low values 0.992 | locus YBR009C, strain hhf1, hits give low values 1 | locus YBR023C, strain chs3, hits give low values 1.01 | locus YBR171W, strain sec66, hits give low values 0.988 | locus YBR231C, strain swc5, hits give low values 0.994 | locus YBR279W, strain paf1, hits give low values 0.988 | locus YCL011C, strain gbp2, hits give low values 0.976 | locus YCL016C, strain dcc1, hits give low values 0.995 | locus YCL061C, strain MRC1, hits give low values 0.983 | locus YCL069W, strain vba3, hits give low values 0.988 | locus YCR088W, strain abp1, hits give low values 0.978 | locus YDL005C, strain med2, hits give low values 0.989 | locus YDL040C, strain nat1, hits give low values 0.99 | locus YDR001C, strain nth1, hits give low values 0.983 | locus YDR069C, strain doa4, hits give low values 0.99 | locus YDR137W, strain rgp1, hits give low values 1.09 | locus YDR159W, strain sac3, hits give low values 1.01 | locus YDR195W, strain ref2 1 | locus YDR297W, strain sur2, hits give low values 0.984 | locus YDR334W, strain swr1, hits give low values 0.959 | locus YDR335W, strain msn5, hits give low values 0.968 | locus YDR392W, strain spt3, hits give low values 0.994 | locus YEL003W, strain gim4, hits give low values 0.986 | locus YEL037C, strain rad23, hits give low values 0.939 | locus YEL061C, strain CIN8 (second series), hits give low values 0.984 | locus YER015W, strain faa2, hits give low values 0.98 | locus YER016W, strain bim1, hits give low values 0.989 | locus YER111C, strain swi4, hits give low values 0.994 | locus YER155C, strain BEM2 (second series), hits give low values 0.995 | locus YFR010W, strain ubp6, hits give low values 0.974 | locus YGL167C, strain pmr1, hits give low values 0.987 | locus YGL173C, strain kem1, hits give low values 0.973 | locus YGL227W, strain vid30, hits give low values 0.991 | locus YGL240W, strain doc1, hits give low values 1 | locus YGL253W, strain hxk2, hits give low values 0.993 | locus YHR013C, strain ard1, hits give low values 0.947 | locus YHR027C, strain rpn1, hits give low values 0.986 | locus YHR030C, strain SLT2, hits give low values 0.966 | locus YHR079C, strain IRE1, hits give low values 0.963 | locus YHR142W, strain chs7, hits give low values 0.943 | locus YJL092W, strain hpr5, hits give low values 0.934 | locus YJL095W, strain BCK1 (second series), hits give low values 1 | locus YJL095W, strain BCK1, hits give low values 1 | locus YJL115W, strain asf1, hits give low values 0.974 | locus YJL129C, strain trk1, hits give low values 0.981 | locus YJL154C, strain vps35, hits give low values 0.987 | locus YJL164C, strain tpk1, hits give low values 0.99 | locus YJL166W, strain qcr8, hits give low values 0.997 | locus YJL187C, strain SWE1, hits give low values 0.998 | locus YJR066W, strain TOR1, hits give low values 0.923 | locus YKL160W, strain elf1, hits give low values 0.976 | locus YKR026C, strain gcn3, hits give low values 0.979 | locus YKR091W, strain srl3, hits give low values 0.992 | locus YLL001W, strain dnm1, hits give low values 0.973 | locus YLL026W, hits give low values 0.996 | locus YLL041C, strain sdh2, hits give low values 0.98 | locus YLR027C, strain aat2, hits give low values 0.995 | locus YLR113W, strain HOG1, hits give low values 0.995 | locus YLR221C, strain rsa3, hits give low values 0.979 | locus YLR258W, strain gsy2, hits give low values 0.995 | locus YLR262C, strain YPT6 (second series), hits give low values 1.06 | locus YLR320W, strain mms22, hits give low values 1.01 | locus YLR342W, strain FKS1, hits give low values 0.99 | locus YLR357W, strain rsc2, hits give low values 1.01 | locus YLR370C, strain arc18, hits give low values 0.984 | locus YLR384C, strain iki3, hits give low values 0.987 | locus YML120C, strain ndi1, hits give low values 0.969 | locus YMR058W, strain fet3, hits give low values 0.967 | locus YMR125W, strain sto1, hits give low values 1.02 | locus YMR129W, hits give low values 0.991 | locus YMR205C, strain PFK2, hits give low values 1.02 | locus YMR231W, strain pep5, hits give low values 0.996 | locus YNL071W, strain lat1, hits give low values 0.995 | locus YNL183C, strain NPR1, hits give low values 0.947 | locus YNL209W, strain ssb2, hits give low values 0.99 | locus YNL248C, strain rpa49, hits give low values 0.956 | locus YNL322C, strain KRE1 (second series), hits give low values 0.987 | locus YNR049C, strain mso1, hits give low values 0.989 | locus YOR001W, strain rrp6, hits give low values 0.975 | locus YOR070C, strain gyp1, hits give low values 0.992 | locus YOR080W, strain dia2, hits give low values 0.983 | locus YOR083W, strain WHI5, hits give low values 0.971 | locus YOR106W, strain vam3, hits give low values 0.972 | locus YOR231W, strain MKK1, hits give low values 0.972 | locus YOR265W, strain rbl2, hits give low values 0.995 | locus YOR270C, strain vph1, hits give low values 0.958 | locus YOR290C, strain snf2, hits give low values 1.02 | locus YPL051W, strain arl3, hits give low values 0.994 | locus YPL078C, strain atp4, hits give low values 1 | locus YPL106C, strain sse1, hits give low values 0.973 | locus YPL240C, strain hsp82, hits give low values 0.997 | locus YPL256C, strain CLN2, hits give low values 0.954
